Measured values from PubChem BioAssay AID1159580 (chemical genetic matrix, 2015).
Where “and” joins values, the source holds several entries; their conditions need not be identical. Identical values can stand only once. Out of some 5,500 compounds screened, about 2,000 (36%) were called active. Another 18% or so got no clear call; they are omitted. Rule as the data show it: active = normalized growth mostly below about 0.91 (no sharp cut-off); inconclusive = no clear call, values can overlap the other calls; inactive = mostly above about 0.92. The list shows a part of the results.

Test: chemical genetic growth profiling, strain panel (AID 1159580);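 also: tested at 20 µM; growth read once vehicle control cultures reached saturation at 30 °C; 1 = growth at the plate median or of vehicle wells; lower values mean less growth of the strain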
Details: S. cerevisiae deletion strains, growth OD

Measured: normalized growth

C[C@@H]1C(=O)O[C@H]2[C@H]1CC[C@@]1(C)C=CC(=O)[C@@]3(C)O[C@@]213
inactive: locus YAL013W, strain DEP1, active compounds read low 1 | locus YAL021C, strain ccr4, active compounds read low 1.01 | locus YAL026C, strain drs2, active compounds read low 1.02 | locus YAL030W, strain snc1, active compounds read low 1.01 | locus YBL061C, strain skt5, active compounds read low 1.01 | locus YBR009C, strain hhf1, active compounds read low 1.01 | locus YBR021W, strain FUR4, active compounds read low 1 | locus YBR023C, strain chs3, active compounds read low 1.02 | locus YBR171W, strain sec66, active compounds read low 1.02 | locus YBR229C, strain ROT2, active compounds read low 1.01 | locus YBR231C, strain swc5, active compounds read low 1.02 | locus YBR279W, strain paf1, active compounds read low 1.01 | locus YCL011C, strain gbp2, active compounds read low 1.01 | locus YCL016C, strain dcc1, active compounds read low 1 | locus YCL029C, strain bik1, active compounds read low 1.04 | locus YCL069W, strain vba3, active compounds read low 1.03 | locus YCR088W, strain abp1, active compounds read low 1.01 | locus YDL005C, strain med2, active compounds read low 1.02 | locus YDL035C, strain GPR1, active compounds read low 1.02 | locus YDL040C, strain nat1, active compounds read low 1 | locus YDL074C, strain BRE1, active compounds read low 1.02 | locus YDL101C, strain DUN1, active compounds read low 1.01 | locus YDL134C, strain PPH21, active compounds read low 0.993 | locus YDL185W, strain tfp1, active compounds read low 0.986 | locus YDL192W, strain arf1, active compounds read low 1.01 | locus YDR001C, strain nth1, active compounds read low 1.01 | locus YDR069C, strain doa4, active compounds read low 1.03 | locus YDR101C, strain arx1, active compounds read low 1.01 | locus YDR137W, strain rgp1, active compounds read low 0.982 | locus YDR150W, strain NUM1, active compounds read low 1.01 | locus YDR159W, strain sac3, active compounds read low 1.06 | locus YDR162C, strain NBP2, active compounds read low 1.02 | locus YDR195W, strain ref2 1.01 | locus YDR297W, strain sur2, active compounds read low 1 | locus YDR318W, strain mcm21, active compounds read low 1.02 | locus YDR334W, strain swr1, active compounds read low 1.02 | locus YDR335W, strain msn5, active compounds read low 1.01 | locus YDR388W, active compounds read low 1.01 | locus YDR392W, strain spt3, active compounds read low 0.996 | locus YDR502C, strain sam2, active compounds read low 1.02 | locus YEL003W, strain gim4, active compounds read low 1.01 | locus YEL037C, strain rad23, active compounds read low 1.02 | locus YEL061C, strain CIN8 (second series), active compounds read low 1.01 | locus YEL061C, strain CIN8, active compounds read low 1.01 | locus YER015W, strain faa2, active compounds read low 1.02 | locus YER016W, strain bim1, active compounds read low 1.01 | locus YER110C, active compounds read low 1.01 | locus YER111C, strain swi4, active compounds read low 1.02 | locus YER155C, strain BEM2 (second series), active compounds read low 1.03 | locus YER155C, strain BEM2, active compounds read low 0.996 | locus YER167W, strain BCK2, active compounds read low 1.02 | locus YFR010W, strain ubp6, active compounds read low 1.06 | locus YGL078C, strain dbp3, active compounds read low 1.03 | locus YGL086W, strain mad1, active compounds read low 1.02 | locus YGL167C, strain pmr1, active compounds read low 1.02 | locus YGL173C, strain kem1, active compounds read low 1.02 | locus YGL227W, strain vid30, active compounds read low 1.02 | locus YGL240W, strain doc1, active compounds read low 1.01 | locus YGL248W, strain PDE1, active compounds read low 1.02 | locus YGL253W, strain hxk2, active compounds read low 1.05 | locus YGR078C, strain PAC10, active compounds read low 1.02 | locus YGR135W, strain pre9, active compounds read low 1.03 | locus YGR229C, strain SMI1, active compounds read low 1.02 | locus YGR252W, strain gcn5, active compounds read low 1.06 | locus YHR013C, strain ard1, active compounds read low 0.995 | locus YHR027C, strain rpn1, active compounds read low 1.02 | locus YHR030C, strain SLT2, active compounds read low 1.01 and 1.04 | locus YHR079C, strain IRE1 (second series), active compounds read low 1.02 | locus YHR079C, strain IRE1, active compounds read low 1.04 | locus YHR094C, strain hxt1, active compounds read low 1 | locus YHR129C, strain ARP1, active compounds read low 1.01 | locus YHR142W, strain chs7, active compounds read low 1.02 | locus YHR200W, strain rpn10, active compounds read low 1.02 | locus YIL066C, strain RNR3, active compounds read low 1.02 | locus YIL073C, strain SPO22, active compounds read low 1.05 | locus YIL125W, strain kgd1, active compounds read low 1.03 | locus YIR030C, strain dcg1, active compounds read low 1.02 | locus YJL092W, strain hpr5, active compounds read low 1.02 | locus YJL095W, strain BCK1 (second series), active compounds read low 1.01 | locus YJL095W, strain BCK1, active compounds read low 1.03 | locus YJL115W, strain asf1, active compounds read low 1.02 | locus YJL129C, strain trk1, active compounds read low 1.04 | locus YJL134W, strain LCB3, active compounds read low 1 | locus YJL154C, strain vps35, active compounds read low 1.01 | locus YJL164C, strain tpk1, active compounds read low 1.01 | locus YJL166W, strain qcr8, active compounds read low 1.01 | locus YJL168C, strain set2, active compounds read low 1.01 | locus YJL187C, strain SWE1 (second series), active compounds read low 1.04 | locus YJR043C, strain POL32, active compounds read low 1.02 | locus YJR066W, strain TOR1, active compounds read low 0.959 | locus YJR075W, strain HOC1, active compounds read low 1.02
